The text below walks through data of PubChem BioAssay (Tox21).

The nature of assay [1]: A CellTox Green Cytotoxicity Assay to monitor cytotoxicity in HEK293 cells - 32 hour (AID 1224881). Also: nearly all actives have a fitted effect of over 40% in size. Also: potency is read from the fitted curve at half-maximal effect. In outline: (§1)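 HEK293 cells, 600/well, were preincubated 5 hours and then exposed to compounds at 37 C for up to 40 hours. A cell-impermeant cyanine dye staining dead-cell DNA was read by fluorescence at 0, 8, 16, 24, 32 and 40 h time points.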
A short description of assay [2]: A CellTox Green Cytotoxicity Assay to monitor cytotoxicity in HepG2 cells - 0 hour (AID 1224882). Also: nearly all actives have a fitted effect of over 35% in size. In outline: (§2)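 HepG2 cells, 600/well, preincubated 5 h with CellTox Green dye, then exposed to Tox21 compounds in DMSO at 37 C for up to 40 h. Dead-cell DNA fluorescence read at the indicated time point.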
The nature of assay [3]: A CellTox Green Cytotoxicity Assay to monitor cytotoxicity in HepG2 cells - 32 hour (AID 1224883). Also: nearly all actives have a fitted effect of over 50% in size. Also: potency is read from the fitted curve at half-maximal effect. In outline: as §2
Assay [4] is described as follows: A CellTox Green Cytotoxicity Assay to monitor cytotoxicity in HEK293 cells - 8 hour (AID 1224884). Also: nearly all actives have a fitted effect of over 35% in size. Also: potency is read from the fitted curve at half-maximal effect. In outline: as §1
The nature of assay [5]: qHTS RealTime-Glo MT Cell Viability Assay in HepG2 cells - 16 hour (AID 1224885). Also: nearly all actives have a fitted effect of over 50% in size. Also: potency is read from the fitted curve at half-maximal effect. In outline: (§3)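 HepG2 cells were seeded at 600 cells/well together with NanoLuc luciferase and a cell-permeant prosubstrate, preincubated 5 h at 37 C/5% CO2, then pin-dosed with compounds in DMSO. Nonlytic luminescence from viable cells was read at each time point.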
A short description of assay [6]: qHTS RealTime-Glo MT Cell Viability Assay in HEK293 cells - 24 hour (AID 1224886). Also: nearly all actives have a fitted effect of over 50% in size. Also: potency is read from the fitted curve at half-maximal effect. In outline:
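HEK293 cells were seeded at 600 cells/well together with NanoLuc luciferase and cell-permeant prosubstrate, preincubated 5 h at 37 C/5% CO2, then given compound in DMSO by pintool. Luminescence from viable-cell prosubstrate reduction was read repeatedly over 40 h.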
For orientation: qHTS replaces the single test concentration by a dilution series.

A short description of assay [7]: qHTS RealTime-Glo MT Cell Viability Assay in HEK293 cells - 8 hour (AID 1224887). Also: nearly all actives have a fitted effect of over 50% in size. Also: potency is read from the fitted curve at half-maximal effect. In outline: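 600 cells/well were plated with the nonlytic NanoLuc/prosubstrate reagent, pre-incubated 5 h, then given 23 nL of compound in DMSO. Incubation at 37 C for 40 h, with luminescence from viable-cell-reduced substrate read repeatedly from 0 h.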
A short description of assay [8]: A CellTox Green Cytotoxicity Assay to monitor cytotoxicity in HEK293 cells - 16 hour (AID 1224888). Also: nearly all actives have a fitted effect of over 35% in size. Also: potency is read from the fitted curve at half-maximal effect. In outline:
as §1

Assay [9] is described as follows: qHTS RealTime-Glo MT Cell Viability Assay in HepG2 cells - 0 hour (AID 1224889). Also: nearly all actives have a fitted effect of over 50% in size. In outline: as §3
The nature of assay [10]: A CellTox Green Cytotoxicity Assay to monitor cytotoxicity in HepG2 cells - 8 hour (AID 1224890). Also: nearly all actives have a fitted effect of over 45% in size. Also: potency is read from the fitted curve at half-maximal effect. In outline: as §2

Values joined by “and” are separate entries in the source; they are usually repeats but may differ in a detail not shown here. Equal entries are not always repeated. Records with an inconclusive call do not appear. Active and inactive are the calls of the source. Calls follow the shape of the dose curve; as a rule, active = well fitted curve in the direction sought with a large enough effect in the repeat runs; inconclusive = weak or mixed curves; inactive = no such curve, though single readings can be large; an effect the other way counts as inactive or inconclusive.

For the molecule `C=CC(C)(CCC=C(C)C)OC(=O)c1ccccc1N` (configuration not stated), the Potency entry in [1], in assay [2], in [3], in assay [4], in assay [5] and in assay [6] was “inactive” in each case. Moreover, the Potency result in assay [7], in [8] and in assay [10] was “inactive” throughout. Also, in [9], the molecule was classed as inactive.

For `CCCC(C)(COC(N)=O)COC(=O)NC(C)C` (configuration not stated), the Potency entry in assay [1], in assay [2], in assay [3], in assay [4], in [5] and in [6] was “inactive” each time. Besides, the Potency result in assay [7] and in [8] was “inactive” each time. In [9], the call was inactive.

In the case of `CC(C)(C)CC(C)(C)c1ccc(O)cc1`, the Potency in [1] was 12.3 µM (active) and 19 µM (active); in [3], 27.5 µM (active) and 15.1 µM (active); in assay [4], 15.5 µM (active) and 12 µM (active); in assay [5], 34.7 µM (active); in [7], 34.7 µM (active); in [8], 21.9 µM (active) and 21.3 µM (active). In assay [10], the Potency is 17.4 µM (active) and 10.7 µM (active). In addition, the Potency result in [2] and in assay [6] was “inactive” in each case. Also, in assay [9], the call was inactive.

For `CN(C1CCCCC1)C1CCCCC1`, the Potency result in assay [1], in [2], in assay [3], in [4], in assay [5] and in assay [6] was “inactive” in each case. Also, the Potency entry in assay [7], in assay [8] and in [10] was “inactive” each time. The molecule was classed as inactive in assay [9].

For `CCCCC#N`, the Potency entry in assay [1], in [2], in assay [3], in assay [4], in assay [5] and in [6] was “inactive” in each case. In addition, the Potency result in assay [7] and in assay [8] was “inactive” in each case. The call in assay [9] was inactive.

Turning to `O=C(O)COc1cc(Cl)c(Cl)cc1Cl`, the Potency entry in assay [1], in [2], in [3], in assay [4], in assay [5] and in [6] was “inactive” each time. Moreover, the Potency entry in [7] and in assay [8] was “inactive” throughout. In addition, in assay [9], the molecule was classed as inactive.

Take `NNCCO`: the Potency entry in assay [1], in assay [2], in [3], in assay [4], in [5] and in assay [6] was “inactive” in each case. Also, the Potency result in [7], in [8] and in assay [10] was “inactive” throughout. Further, in [9], the molecule was called inactive.

`C[C@H]1O[C@H](OC2[C@@H](O)[C@@H](O)C(O)[C@H](O)[C@H]2O)[C@@H](N)C[C@@H]1N=C(N)C(=O)O` (some centres not stated): the Potency entry in assay [1], in [2], in assay [3], in assay [4], in [5] and in [6] was “inactive” throughout. Also, the Potency entry in assay [7] and in [8] was “inactive” each time. Besides, in assay [9], the outcome was inactive.

As for `CCC(C)(C)O`, the Potency result in assay [1], in [2], in assay [3], in [4], in assay [5] and in assay [6] was “inactive” each time. Further, the Potency entry in [7], in assay [8] and in assay [10] was “inactive” each time. Also, in assay [9], the call was inactive.

With `CCc1cnc(C2=NC(C)(C(C)C)C(=O)N2)c(C(=O)O)c1` (configuration not stated), the Potency entry in assay [1], in assay [2], in assay [3], in assay [4], in assay [5] and in assay [6] was “inactive” each time. Besides, the Potency result in assay [7] and in assay [8] was “inactive” throughout. In addition, the molecule was called inactive in assay [9].

Turning to `Cc1ccccc1`, the Potency entry in [1], in assay [2], in [3], in assay [4], in assay [5] and in assay [6] was “inactive” in each case. Further, the Potency entry in assay [7], in assay [8] and in assay [10] was “inactive” throughout. The result in [9] was inactive.

With `FC(Cl)(Cl)C(F)(Cl)Cl`, the Potency result in assay [1], in assay [2], in [3], in [4], in [5] and in [6] was “inactive” throughout. Also, the Potency result in [7] and in [8] was “inactive” each time. Besides, the call in [9] was inactive.

Regarding `Cc1nc(N(C)C)nc(OC(=O)N(C)C)c1C`, the Potency entry in assay [1], in [2], in [3], in assay [4], in assay [5] and in [6] was “inactive” in each case. Also, the Potency result in [7] and in [8] was “inactive” each time. In addition, the call in assay [9] was inactive.

As for `O=C(O)c1ccc(=O)[nH]c1`, the Potency result in [1], in assay [2], in [3], in [4], in assay [5] and in assay [6] was “inactive” each time. For the same molecule, the Potency entry in assay [7] and in assay [8] was “inactive” in each case. Besides, the result in assay [9] was inactive.

Take `C[C@@H]1C[C@@H]([C@H](O)CC2CC(=O)NC(=O)C2)C(=O)[C@@H](C)C1`: the Potency entry in [1], in assay [2], in assay [3], in assay [4], in assay [5] and in [7] was “inactive” in each case. For the same molecule, the Potency entry in [8] and in [10] was “inactive” in each case. Besides, in assay [6], the Potency is 434 nM (active) and 245 nM (active) and 169 nM (active). For the same molecule, the outcome in assay [9] was inactive.

For `O=C(O)c1cc(I)cc(I)c1I`, the Potency entry in assay [1], in [2], in assay [3], in assay [4], in [5] and in [6] was “inactive” in each case. Moreover, the Potency entry in assay [7], in assay [8] and in assay [10] was “inactive” throughout. Moreover, the call in [9] was inactive.

Take `CCCC[N+]1(C)[C@@H]2CC(OC(=O)[C@H](CO)c3ccccc3)C[C@H]1[C@@H]1O[C@@H]12` (some centres not stated): the Potency entry in assay [1], in [2], in assay [3], in [4], in assay [5] and in [6] was “inactive” in each case. In addition, the Potency entry in assay [7], in [8] and in assay [10] was “inactive” throughout. Moreover, the molecule was called inactive in assay [9].

As to `CCCCCCCCP(=O)(O)O`, the Potency entry in assay [1], in assay [2], in assay [3], in assay [4], in [5] and in [6] was “inactive” throughout. The Potency result in assay [7], in assay [8] and in assay [10] was “inactive” throughout. The call in assay [9] was inactive.

`O=C([O-])c1ccccn1.O=C([O-])c1ccccn1.O=C([O-])c1ccccn1.[Cr+3]`: the Potency result in [1], in assay [2], in assay [3], in assay [4], in assay [5] and in assay [6] was “inactive” throughout. Besides, the Potency result in assay [7], in [8] and in assay [10] was “inactive” throughout. Further, the molecule was called inactive in assay [9].

As for `COCc1cnc(C2=NC(C)(C(C)C)C(=O)N2)c(C(=O)O)c1` (configuration not stated), the Potency entry in assay [1], in assay [2], in assay [3], in [4], in assay [5] and in [6] was “inactive” throughout. In addition, the Potency result in assay [7], in assay [8] and in assay [10] was “inactive” throughout. The molecule was classed as inactive in [9].

For `ClCc1ccccc1Cl`, the Potency result in assay [1], in assay [2], in assay [3], in assay [4], in assay [5] and in [6] was “inactive” in each case. The Potency entry in assay [7], in [8] and in assay [10] was “inactive” throughout. Besides, the molecule was called inactive in [9].

With `OC[P+](CO)(CO)CO`, the Potency result in [1], in [2], in assay [3], in [4], in assay [5] and in assay [6] was “inactive” each time. The Potency result in [7], in assay [8] and in assay [10] was “inactive” in each case. Besides, in [9], the molecule was classed as inactive.

With `C[C@H]1[C@@H]2Cc3ccc(O)cc3[C@@]1(C)CCN2C`, the Potency entry in assay [1], in assay [2], in [3], in [4], in assay [5] and in assay [6] was “inactive” throughout. Moreover, the Potency result in [7], in [8] and in [10] was “inactive” throughout. Also, in assay [9], the molecule was classed as inactive.

With `CCCSP(=S)(OCC)Oc1ccc(SC)cc1` (configuration not stated), the Potency entry in assay [1], in assay [2], in assay [3], in [4], in assay [5] and in assay [6] was “inactive” throughout. Further, the Potency result in assay [7], in assay [8] and in assay [10] was “inactive” in each case. In assay [9], the molecule was classed as inactive.

In the case of `CN1CC[C@]23c4c5ccc(O)c4O[C@H]2[C@@H](O)CC[C@H]3[C@H]1C5`, the Potency result in assay [1], in assay [2], in [3], in assay [4], in assay [5] and in [6] was “inactive” in each case. The Potency entry in assay [7], in assay [8] and in [10] was “inactive” each time. The molecule was classed as inactive in assay [9].
